Assay outcomes deposited in PubChem BioAssay by National Center for Advancing Translational Sciences (NCATS).
KinaseGlo FLuc = counter-screen: inhibitors of Kinase-Glo firefly luciferase; Potency, µM (titrated, usually from 38.3 µM), for inactives: top-dose activity change, negative = inhibition, actives largely listed as inhibitors; Q27757; Kinase-Glo luciferase, ATP luminescence, 8 min; 200,000 compounds, 0.28% hits; note: % is set by controls: 0 for no effect and ±100 for the full control effect; nearly all actives have a fitted effect of over 60% in size
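Luminescence was the read-out, taken after 8-minute incubation at ambient temperature. Luciferase turned over luciferin with 10 uM ATP in imidazole pH 7.2 buffer containing KCl, MgCl2, Tween 20 and BSA.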
FLuc modulator = inhibits or activates purified firefly luciferase, miR-21 counter-screen. 360,000 compounds, 6.9% hits. purified FLuc, Km substrates, luminescence inhibition. Potency, µM (doses to about 57.5 µM), without a hit: top-dose activity change, negative = inhibition, hits mostly inhibitors. AID 588342;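 note: plate controls were vehicle for no effect and reference inhibitor for full effect; nearly all actives have a fitted effect of over 55% in size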
Target sequence (P08659 whole entry, looked up): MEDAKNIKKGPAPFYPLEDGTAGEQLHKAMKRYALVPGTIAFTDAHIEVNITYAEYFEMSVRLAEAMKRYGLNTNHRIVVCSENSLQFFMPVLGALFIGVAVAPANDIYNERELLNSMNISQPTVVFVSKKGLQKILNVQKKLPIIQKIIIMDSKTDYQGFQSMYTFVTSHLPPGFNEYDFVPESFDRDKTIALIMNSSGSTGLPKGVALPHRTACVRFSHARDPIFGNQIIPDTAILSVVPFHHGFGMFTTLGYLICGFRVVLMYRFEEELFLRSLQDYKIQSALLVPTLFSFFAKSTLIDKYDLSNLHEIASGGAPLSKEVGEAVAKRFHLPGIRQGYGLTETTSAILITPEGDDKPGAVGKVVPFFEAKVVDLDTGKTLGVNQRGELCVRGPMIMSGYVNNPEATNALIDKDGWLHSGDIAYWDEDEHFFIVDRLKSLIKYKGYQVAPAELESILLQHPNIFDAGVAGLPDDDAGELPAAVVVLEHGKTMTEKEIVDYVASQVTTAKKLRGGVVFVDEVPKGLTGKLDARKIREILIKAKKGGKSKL
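Biochemical qHTS of compounds, final roughly 60 µM downward over six points, against 10 nM purified firefly luciferase using Km concentrations of substrates (10 uM D-luciferin, 10 uM ATP) in Tris acetate pH 7.5 buffer; luminescence output.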
Rab9 prom act = activators of Rab9 promoter | AID 485297 | Potency, µM (top dose mostly 9.22 µM), for inactives: top-dose activation, negative = inhibition, hits mostly activators | 320,000 compounds, 2.8% hits | Huh7 Rab9 promoter-luciferase reporter, luminescence, 24 h; note: % of control where 0% means no effect; nearly all actives have a fitted effect of over 60% in size
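Cell-based reporter: Huh7 stable for Rab9 promoter-driven luciferase, plated in reduced-serum medium with 10% FBS at 1500 cells/well, compound-treated 24 h at 37 °C, luminescence read after 10 min reagent.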
SMN2 splice up = SMN2 splice variant enhancement | AID 1458 | Potency, µM (highest dose often 46.1 µM), for the others: top-dose activity change, positive = activation, most hits filed as activators | 210,000 compounds, 2.8% hits | HEK293 SMN2-luciferase splicing reporter, luminescence, 30-36 h; note: % of control where 0% means no effect; nearly all actives have a fitted effect of over 55% in size
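HEK293 cells carry an SMN2 minigene-luciferase reporter in which exon 7 inclusion puts luciferase in frame. Cells were seeded at 2000 cells/well, attached for 10-12 hours, then exposed to compounds for 30-36 hours at 37C before ONE-Glo luminescence.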
ELG1 genotoxic = inducers of genotoxicity in HEK293T ELG1-luciferase cells | HEK293T ELG1-luciferase reporter, luminescence, 16 h | Potency, µM (titrated, usually from 46 µM), for the others: at the highest dose activity change, positive = activation, hits mostly activators | 330,000 compounds, 1.3% hits | AID 504466; note: % of control where 0% means no effect; nearly all actives have a fitted effect of over 60% in size
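16 hr compound incubation (37 °C, 5% CO2) of HEK293T cells carrying luciferase-tagged ELG1; luciferase then measured by ONE-Glo luminescence after 30 min at RT.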
NPC1 promoter act = NPC1 promoter activation | Huh7 NPC1 promoter luciferase reporter, 24 h | Potency, µM (series often up to 9.22 µM), for inactives: at the top dose activation, usual class: activators | 320,000 compounds, 2.4% hits | AID 485313; note: % of control where 0% means no effect; nearly all actives have a fitted effect of over 60% in size
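Luminescence read-out of NPC1 promoter-driven luciferase in stably transfected Huh7 cells; compounds delivered in DMSO and left 24 h at 37C, 5% CO2, qHTS titration format.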
* = called active by the depositor; ? = inconclusive; / = no result given; [ ] = dose if it differs, or a comment. Compounds with a hit are over-represented: about 7.5% of the library has one in this group of screens. Calls come from the whole dose curve; as a rule, active = well fitted curve in the direction sought with a large enough effect; inconclusive = small, poorly fitted or top-dose-only effect, or another doubt; inactive = no such curve, though single readings can be large; an effect the other way counts as inactive or inconclusive. Potency is the fitted concentration of half-maximal effect.

SMILES	KinaseGlo FLuc	FLuc modulator	Rab9 prom act	SMN2 splice up	ELG1 genotoxic	NPC1 promoter act
Cc1ccc(-n2nc3ccc(N)cc3n2)cc1C	/	0.48µM*	0.5µM*	/	0.92µM*	1.6µM*
O=C1c2ccccc2C(=O)c2c(Nc3ccc(CCO)cc3)ccc(O)c21	/	?	?	/	-8%	?
CC1=NN(c2nc(-c3ccc(C)cc3)cs2)C(=O)C1N=Nc1ccccc1O (stereo unspecified)	-2%	11µM*	-52%	/	-8%	-38%
O=C(C1CCC(=O)N(C2CC2)C1)N1CCN(c2cccc(Cl)c2)CC1 (stereo unspecified)	/	0%	-3%	/	0%	-2%
c1ccc(-c2noc(-c3cccnc3)n2)cc1	-15%	9.5µM*	/	?	/	/
C=CCn1c(O)c(N=NC(=O)OC(C)(C)C)c2ccccc21	-1%	17µM*	-4%	14%	2%	-2%
COc1ccc(NC(=O)CC2CCCCC2)cc1OC	-1%	-13%	19%	-3%	10%	9%
Cc1ccccc1NC(=O)c1nnn(-c2ccc3c(c2)OCCO3)c1N	/	6µM*	0.89µM*	/	5%	1.3µM*
Oc1ccccc1CNc1cccc2cccnc12	-2%	17µM*	27%	/	?	2%
COc1ccc(-c2cc(C(=O)Nc3cc(C)ccc3O)no2)cc1	/	-8%	20%	/	21µM*	?
N#CCCN1CCN(C(=S)c2ccc(-c3ccc(Cl)c(Cl)c3)o2)CC1	-4%	15µM*	26%	9%	?	13%
O=c1cc(-c2ccc(F)cc2)[nH][nH]1	0%	0%	-2%	19%	-2%	-4%
Cc1ccc2[nH]c3c(N4CCCCCC4)ncnc3c2c1	4%	19µM*	-15%	-69%	-27%	-6%
Cc1cc(C(=O)Nc2ccc(S(=O)(=O)Nc3onc(C)c3C)cc2)c(C)o1	3%	?	12%	14%	1%	0%
O=C(Nc1ccc(S(=O)(=O)N2CCCCC2)cc1)c1ccc(F)cc1	/	-1%	-8%	/	-16%	-1%
COc1ccc(OC)c(C2CC(=O)Nc3ccc4ccccc4c32)c1 (stereo unspecified)	/	-13%	/	1%	/	/
COc1cccc(OCc2nc3ccccc3n2Cc2ccccc2)c1	/	?	/	-19%	/	/
CC1CCCC2(C1)NC(=S)N(c1ccccc1)N2 (stereo unspecified)	-3%	-4%	-10%	-11%	2%	6%
COC1=C/C(=C/c2c(N)n3cc(C)sc3nc2=O)C=CC1=O	-1%	3.8µM*	0%	-6%	2%	2%
Cc1ccc(/C(N)=N/OC(=O)c2ccc(C)cc2Cl)cc1	-4%	0.85µM*	0.71µM*	?	?	1.1µM*
Cc1ccc(S(=O)(=O)N2CCC(C(=O)OC(C)C(=O)NCc3ccccc3)CC2)cc1C (stereo unspecified)	/	4%	-2%	/	-1%	-1%
Cc1ccc2sc(-c3ccc(NC(=O)c4cc(-n5cnnc5)ccc4Cl)cc3)nc2c1	1%	6µM*	?	13µM*	22%	?
Cc1ccccc1-c1ccc(C=Nc2c(C)n(C)n(-c3ccccc3)c2=O)o1	-10%	4.8µM*	2%	-34%	3%	2%
COc1ccc(-n2c(-c3ccc(Cl)cc3)cc3c2CC(C)(C)CC3=O)c(OC)c1	/	2%	/	-10%	/	/
O=C(/C=C/c1ccc(Cl)c(Cl)c1)NCCCn1ccnc1	/	?	0%	/	17%	-4%
SMILES	KinaseGlo FLuc	FLuc modulator	Rab9 prom act	SMN2 splice up	ELG1 genotoxic	NPC1 promoter act
COc1ccc(NC(=O)/C=C/c2ccc(F)cc2)cn1	-1%	11µM*	?	?	12%	?
O=[N+]([O-])c1ccc(F)cc1OCc1nc(-c2cccs2)no1	-1%	9.5µM*	?	16µM*	?	23%
COc1cccc(C(=O)Nc2nnc(-c3ccccc3)s2)c1	/	4.8µM*	1.6µM*	/	?	1.4µM*
Cn1c(=O)n(C)c2cc(NC(=O)c3ccc(F)cc3)ccc21	/	?	6%	/	?	-4%
COc1ccc(Cl)c2c1[nH]c1nc(SCc3cccnc3)nnc12	-4%	1%	-3%	1%	14%	2%
Cc1nc2nc(SCC(=O)NCCc3ccc(Cl)cc3)nn2c(C)c1Cc1ccccc1	/	-16%	/	-24%	/	/
CN(C)c1ccc(/C=C/c2ccc3ccccc3[n+]2C)cc1	?	?	-47%	-74%	10%	-35%
COc1ccccc1C(=O)Nc1sc(Nc2ccccc2)nc1C(N)=O	/	2%	/	/	/	/
COc1ccccc1N1CCN(C2CCCN(C(=O)CCn3cncn3)C2)CC1 (stereo unspecified)	/	-2%	8%	/	1%	-11%
Cc1cc(OCC(=O)NNC(=O)c2ccncc2)ccc1C(C)C	/	8.5µM*	-4%	/	2%	-2%
O=C(/C=C/c1ccccc1)N1CCC(N2CCC(C(=O)N3CCOCC3)CC2)CC1	6%	-5%	-21%	/	0%	-4%
Nc1cc(C(=O)O)c(O)c(S(=O)(=O)O)c1	/	/	/	-3%	/	/
COc1ccc(CCN2CC(C(=O)N(C)Cc3c(C)n[nH]c3C)CCC2=O)cc1 (stereo unspecified)	/	1%	-6%	/	-1%	-5%
CC(=O)OC(C(=O)Nc1nccs1)c1ccccc1 (stereo unspecified)	/	1%	9%	/	-6%	-1%
CC(C)CN1CCc2nc(N3CCN(C)CC3)ncc2C1	/	4%	/	/	/	/
COc1cc(SC)ccc1C(=O)Nc1ccc(C)cc1	-3%	1.9µM*	3.5µM*	/	?	?
Cc1sc(=NC(=O)c2ccco2)n(C)c1-c1ccccc1	-10%	0.95µM*	1.3µM*	2.2µM*	?	0.89µM*
Cc1ccc2cc(CCNC(=O)c3ccco3)c(=O)[nH]c2c1C	1%	4.3µM*	1.4µM*	7.1µM*	?	3.5µM*
COc1cccc(NC(=O)CN(C)C(=O)CNC(=O)c2sc3ccccc3c2Cl)c1	/	4.8µM*	25%	/	13%	19%
Cc1ccc2c(c1)Sc1c(ccc3ccccc13)N2	/	12µM*	2.5µM*	/	?	?
O=C(Cn1ncc2c1-c1ccccc1OC2)N1CCN(c2ccccc2)CC1	/	5%	/	-6%	/	/
O=C(N=Nc1c(O)[nH]c2ccccc12)c1cc(-c2ccc(F)cc2)n[nH]1	1%	0%	-5%	19%	-3%	-2%
CCc1cccc2c(C(=O)COC(=O)C3=NNC(=O)CC3)c[nH]c12	-3%	-18%	-8%	-1%	0%	0%
C=C1C=C(C(F)F)n2ncc(C(=O)NCCc3ccc(OC)c(OC)c3)c2N1	/	4%	/	/	/	/
